# Measurements reported in publication PMC7862700, “An all-to-all approach to the identification of sequence-specific readers for epigenetic DNA modifications on cytosine”.
# Legend:
# Assay in all cases: DAPPL (digital affinity profiling via proximity ligation, sequencing); 10 mM Tris-HCl pH 7.5, 50 mM NaCl, 1 mM DTT, 4% glycerol, room temperature, 30 min; GST-TFs on glutathione beads, 16-mer random dsDNA library, 0.1% formaldehyde crosslink after washing; high values mean tight binding
# Details in all cases: protein: recombinant; tags: N-terminal GST; dsDNA, one strand shown
# FLI1 = target: T1, FLI1 (Homo sapiens, UniProt Q01543 1-452)
# T1 sequence: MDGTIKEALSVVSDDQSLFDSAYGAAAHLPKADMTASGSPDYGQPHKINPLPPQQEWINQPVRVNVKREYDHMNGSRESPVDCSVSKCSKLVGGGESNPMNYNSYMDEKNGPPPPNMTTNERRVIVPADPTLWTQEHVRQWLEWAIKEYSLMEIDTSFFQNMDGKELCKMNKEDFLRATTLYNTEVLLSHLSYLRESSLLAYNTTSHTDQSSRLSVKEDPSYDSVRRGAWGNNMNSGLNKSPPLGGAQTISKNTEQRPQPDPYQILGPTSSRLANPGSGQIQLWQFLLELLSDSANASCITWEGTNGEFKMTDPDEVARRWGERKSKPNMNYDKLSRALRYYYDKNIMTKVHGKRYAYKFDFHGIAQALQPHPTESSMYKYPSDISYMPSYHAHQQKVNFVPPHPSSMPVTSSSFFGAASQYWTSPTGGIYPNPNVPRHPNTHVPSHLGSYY
# Summary of the method: (§1)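 Each value of binding signal is a hexamer's read frequency for a factor divided by the same hexamer's frequency in the tag-only sample. Barcoded, bead-captured GST fusions of human transcription factors made in yeast were pooled with that sample and incubated with 200 nmole of a random double-stranded 16-mer DNA library in Tris/NaCl/DTT/glycerol buffer at room temperature for 30 min. Washing, 0.1% formaldehyde crosslinking, proximity ligation, PCR and Illumina NextSeq500 sequencing followed.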
# ELK1 = target: T2, ELK1 (Homo sapiens, UniProt P19419 1-428)
# T2 sequence: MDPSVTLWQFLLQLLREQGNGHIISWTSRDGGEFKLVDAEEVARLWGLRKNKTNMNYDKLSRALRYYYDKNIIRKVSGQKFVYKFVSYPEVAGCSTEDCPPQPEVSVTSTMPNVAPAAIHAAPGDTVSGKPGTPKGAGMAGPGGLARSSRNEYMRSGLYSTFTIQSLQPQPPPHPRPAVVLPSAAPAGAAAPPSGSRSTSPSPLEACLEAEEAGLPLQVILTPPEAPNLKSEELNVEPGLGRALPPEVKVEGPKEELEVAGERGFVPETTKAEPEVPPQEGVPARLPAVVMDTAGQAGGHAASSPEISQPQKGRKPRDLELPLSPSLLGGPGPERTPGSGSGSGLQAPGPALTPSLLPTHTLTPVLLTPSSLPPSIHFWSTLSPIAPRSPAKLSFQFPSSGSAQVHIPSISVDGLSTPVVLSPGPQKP
# Summary of the method: as §1
# GABPA = target: T3, GABPA (Homo sapiens, UniProt Q06546 1-454)
# T3 sequence: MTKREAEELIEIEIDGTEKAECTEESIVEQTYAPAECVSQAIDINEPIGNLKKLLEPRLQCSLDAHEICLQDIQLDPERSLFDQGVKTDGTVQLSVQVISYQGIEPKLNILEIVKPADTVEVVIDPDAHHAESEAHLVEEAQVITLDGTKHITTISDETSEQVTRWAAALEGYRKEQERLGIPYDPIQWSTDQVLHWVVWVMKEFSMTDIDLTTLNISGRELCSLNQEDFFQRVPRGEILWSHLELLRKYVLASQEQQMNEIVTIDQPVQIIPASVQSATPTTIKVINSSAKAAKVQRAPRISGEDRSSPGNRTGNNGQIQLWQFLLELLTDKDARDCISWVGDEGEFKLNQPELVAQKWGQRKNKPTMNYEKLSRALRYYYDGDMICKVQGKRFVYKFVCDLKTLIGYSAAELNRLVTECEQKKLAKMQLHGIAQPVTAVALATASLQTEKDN
# Summary of the method: as §1
# ERG = target: T4, ERG (Homo sapiens, UniProt P11308 1-479)
# T4 sequence: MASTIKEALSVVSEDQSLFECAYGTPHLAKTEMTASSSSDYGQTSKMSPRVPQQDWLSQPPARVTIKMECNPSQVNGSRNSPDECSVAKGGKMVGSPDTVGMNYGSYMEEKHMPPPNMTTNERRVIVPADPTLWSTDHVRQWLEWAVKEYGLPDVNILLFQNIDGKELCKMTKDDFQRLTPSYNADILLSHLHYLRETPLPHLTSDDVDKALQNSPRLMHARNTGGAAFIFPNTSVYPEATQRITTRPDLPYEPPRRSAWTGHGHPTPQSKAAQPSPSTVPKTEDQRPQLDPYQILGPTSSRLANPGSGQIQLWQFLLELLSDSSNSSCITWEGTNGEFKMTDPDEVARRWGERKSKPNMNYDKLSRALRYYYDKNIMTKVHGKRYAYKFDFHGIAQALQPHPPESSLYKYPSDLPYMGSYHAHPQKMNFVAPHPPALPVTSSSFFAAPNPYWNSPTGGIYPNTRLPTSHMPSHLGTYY
# Summary of the method: as §1
# ELF1 = ELF1 (Homo sapiens, UniProt P32519 1-619)
# Summary of the method: as §1
# EHF = target: T5, EHF (Homo sapiens, UniProt Q9NZC4 1-300)
# T5 sequence: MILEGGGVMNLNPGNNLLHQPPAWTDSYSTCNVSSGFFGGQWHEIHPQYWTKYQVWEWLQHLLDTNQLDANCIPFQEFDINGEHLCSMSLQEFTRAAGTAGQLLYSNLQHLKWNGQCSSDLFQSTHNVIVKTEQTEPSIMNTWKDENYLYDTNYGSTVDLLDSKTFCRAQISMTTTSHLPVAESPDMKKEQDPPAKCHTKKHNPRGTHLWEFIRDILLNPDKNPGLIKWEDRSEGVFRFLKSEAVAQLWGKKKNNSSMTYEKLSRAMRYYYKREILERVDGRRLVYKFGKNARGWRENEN
# Summary of the method: as §1
# SPI1 = SPI1 (Homo sapiens, UniProt P17947 1-270)
# Summary of the method: as §1
# SPIB = SPIB (Homo sapiens, UniProt Q01892 1-262)
# Summary of the method: as §1
# ELK3 = target: T6, ELK3 (Homo sapiens, UniProt P41970 1-407)
# T6 sequence: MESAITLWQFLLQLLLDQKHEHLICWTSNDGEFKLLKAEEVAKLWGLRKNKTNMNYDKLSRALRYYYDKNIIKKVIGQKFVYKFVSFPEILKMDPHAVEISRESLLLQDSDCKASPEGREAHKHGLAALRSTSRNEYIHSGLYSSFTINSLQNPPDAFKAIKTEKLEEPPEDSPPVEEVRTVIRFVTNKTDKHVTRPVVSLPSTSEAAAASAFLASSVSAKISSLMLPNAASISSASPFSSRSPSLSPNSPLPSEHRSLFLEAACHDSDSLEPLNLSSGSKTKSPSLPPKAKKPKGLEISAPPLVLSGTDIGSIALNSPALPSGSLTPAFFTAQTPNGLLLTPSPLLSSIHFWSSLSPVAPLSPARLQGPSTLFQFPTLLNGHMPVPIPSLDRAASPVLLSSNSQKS
# Summary of the method: as §1
# Chain of ELF1 (P32519 whole entry): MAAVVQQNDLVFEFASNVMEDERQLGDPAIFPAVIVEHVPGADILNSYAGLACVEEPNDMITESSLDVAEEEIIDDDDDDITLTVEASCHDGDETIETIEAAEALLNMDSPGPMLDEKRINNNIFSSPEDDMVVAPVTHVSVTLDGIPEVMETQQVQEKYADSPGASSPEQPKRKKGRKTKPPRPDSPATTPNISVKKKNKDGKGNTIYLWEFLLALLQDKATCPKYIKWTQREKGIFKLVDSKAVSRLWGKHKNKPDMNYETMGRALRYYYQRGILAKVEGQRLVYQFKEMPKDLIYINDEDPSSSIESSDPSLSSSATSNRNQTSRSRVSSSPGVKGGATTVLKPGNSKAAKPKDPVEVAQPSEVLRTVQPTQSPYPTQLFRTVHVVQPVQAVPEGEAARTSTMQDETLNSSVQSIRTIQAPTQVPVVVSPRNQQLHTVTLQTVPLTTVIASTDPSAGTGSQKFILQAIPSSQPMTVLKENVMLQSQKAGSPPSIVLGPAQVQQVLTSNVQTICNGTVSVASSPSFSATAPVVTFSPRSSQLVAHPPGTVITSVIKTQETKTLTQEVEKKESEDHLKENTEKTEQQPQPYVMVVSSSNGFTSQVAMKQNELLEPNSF
# Chain of SPIB (Q01892 whole entry): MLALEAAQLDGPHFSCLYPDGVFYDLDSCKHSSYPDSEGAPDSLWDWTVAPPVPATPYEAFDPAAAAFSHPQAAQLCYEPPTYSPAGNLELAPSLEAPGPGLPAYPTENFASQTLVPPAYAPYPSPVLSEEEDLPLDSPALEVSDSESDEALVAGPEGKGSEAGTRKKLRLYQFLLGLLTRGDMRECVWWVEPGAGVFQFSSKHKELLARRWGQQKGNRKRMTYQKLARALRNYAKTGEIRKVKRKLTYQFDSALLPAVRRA
sequence,measurement,setting,value
TGGCAA,binding signal,FLI1,"1.23 fold enrichment (6-mer frequency, TF over GST control)"
same,binding signal,ELK1,"1.21 fold enrichment (6-mer frequency, TF over GST control)"
same,binding signal,GABPA,"1.22 fold enrichment (6-mer frequency, TF over GST control)"
same,binding signal,ERG,"1.15 fold enrichment (6-mer frequency, TF over GST control)"
same,binding signal,ELF1,"1.2 fold enrichment (6-mer frequency, TF over GST control)"
same,binding signal,EHF,"1.16 fold enrichment (6-mer frequency, TF over GST control)"
same,binding signal,SPI1,"1.2 fold enrichment (6-mer frequency, TF over GST control)"
same,binding signal,SPIB,"1.32 fold enrichment (6-mer frequency, TF over GST control)"
same,binding signal,ELK3,"1.11 fold enrichment (6-mer frequency, TF over GST control)"
